Reference: PubChem BioAssay (EPA / NIEHS)
Values joined by “and” are separate entries in the source; they are usually repeats but may differ in a detail not shown here. Identical values can stand only once. The source holds several records for some structures; these can differ, active in one and inactive in another. Active and inactive are the calls of the source. Rule for the calls: active = hit-call score of the fitted dose curve at least 0.9, where 1 is the maximum; inactive = score below 0.9.

What follows are molecules tested on Monokine induced gamma interferon (MIG), CXCL9 (gene 4283) (assay: BSK_hDFCGF_MIG: BioMAP Diversity Plus: hDFCGF Assay for Monokine induced gamma interferon (MIG) Biomarker Activity (AID 2283063)). Conditions: primary human foreskin fibroblasts; actives raise or lower the signal.
Experimental: BSK_hDFCGF is a cell-based, multiplexed-readout assay that uses foreskin fibroblast, a human skin primary cell, with measurements taken at 24 hours after chemical dosing in a 96-well plate.BSK_hDFCGF_MIG is an assay component measured in the BSK_hDFCGF assay. It measures MIG antibody related to regulation of gene expression using ELISA technology.Data from the assay component BSK_hDFCGF_MIG was analyzed into 1 assay endpoint. This assay endpoint, BSK_hDFCGF_MIG, was analyzed with bidirectional fitting relative to DMSO as the negative control and baseline of activity. Using a type of binding reporter, gain or loss-of-signal activity can be used to understand changes in the signaling as they relate to the gene CXCL9. Furthermore, this assay endpoint can be referred to as a primary readout, because this assay has produced multiple assay endpoints where this one serves a signaling function. To generalize the intended target to other relatable targets, this assay endpoint is annotated to the cytokine intended target family, where the subfamily is chemotactic factor.
The levels of cell surface (or secreted, indicated by the prefix "s") biomarker endpoints were measured by ELISA. Overt cytotoxicity to cells in confluent adherent cultures (all systems other than the BT system) was assessed by measuring total protein levels using sulforhodamine B (SRB) staining in parallel cultures at the time of biomarker measurements, indicated as SRB endpoints. For proliferation assays for adherent cell types, individual cell types are cultured at sub-confluence and relative cell numbers quantified by SRB staining at time points optimized for each system (48 h: 3C and CASM3C systems; 72 h: BT and HDF3CGF systems; 96 h: SAg system). SRB was performed by staining cells with 0.1% SRB after fixation with 10% TCA and reading wells at 560 nm.Viability and proliferation of PBMC (T cells) was quantified by Alamar Blue reduction for the SAg and BT systems. For PBMC viability (referred to as PBMC Cytotoxicity within the assay endpoint names), cells were plated (75,000/well in a 96-well plate) and then chemical samples added for 1 h before addition of activators, SEB and TSST-1 (20 ng/mL final concentration each). Cells were incubated for 90 h. Then, Alamar Blue (20 uL/well) (Invitrogen, Cat DAL1100) was added for 6 h, and the plates were read with a fluorescence microplate reader at 546/580 nm (excitation/emission). For PBMC proliferation, cells were plated and activated as above but incubated for only 16 h prior to addition of Alamar Blue. Plates were read after 6 h.

Row | SMILES | outcome | AC50
1 | Cc1c(C(N)=O)cc([N+](=O)[O-])cc1[N+](=O)[O-] | inactive | –
2 | CN(C)c1ccc(C(c2ccccc2)c2ccc(N(C)C)cc2)cc1 | inactive | –
3 | CCCCCCCCCC/C=C/C1CC(=O)OC1=O (stereo not drawn) | inactive | –
4 | CN(C)Cc1cc(C(C)(C)C)c(O)c(C(C)(C)C)c1 | inactive | 20 µM (active)
5 | Cc1cc(-n2nc3ccc(Cl)cc3n2)c(O)c(C(C)(C)C)c1 | inactive | –
6 | CC[N+](CC)(CC(=O)Nc1c(C)cccc1C)Cc1ccccc1 | inactive | –
7 | OC(C(F)(F)F)(C(F)(F)F)C(O)(C(F)(F)F)C(F)(F)F | – | 30 µM (active)
8 | CCC(C)=NO | inactive | –
9 | CC[N+](CC)(CC(=O)Nc1c(C)cccc1C)Cc1ccccc1 (tested in a mixture with another compound) | inactive | –
10 | CCC[Si](OC(C)=O)(OC(C)=O)OC(C)=O | inactive | –
11 | CCCCC(CC)COC(=O)C=Cc1ccc(OC)cc1 (stereo not drawn) | – | 12 µM (active) and 10.2 µM (active)
12 | CCCCCCC(O)CCCCCCCCCCC(=O)OC (stereo not drawn) | inactive | –
13 | COc1ccccc1Oc1c(NS(=O)(=O)c2ccc(C(C)(C)C)cc2)nc(-c2ncccn2)nc1OCCO | inactive | –
14 | CCCCCCCCCCCCCCCCCC[N+](C)(C)C | – | 3.28 µM (active)
15 | C1CN(CCOCCN2CCOCC2)CCO1 | inactive | –
16 | COc1ccc(C(=O)c2ccccc2O)c(O)c1 | inactive | –
17 | Cc1cccnc1 | inactive | –
18 | CN(C)CCC(c1ccc(Cl)cc1)c1ccccn1 (stereo not drawn) | inactive | –
19 | Oc1cccc2ccccc12 | inactive | –
20 | CC(C)C1OCCN1CCOC(=O)NCCCCCCNC(=O)OCCN1CCOC1C(C)C (stereo not drawn) | inactive | –
21 | CCCCCCCCCCC1CO1 (stereo not drawn) | – | 30.3 µM (active)
22 | O=[N+]([O-])c1cc(S(=O)(=O)Nc2ccccc2)ccc1Nc1ccccc1 | – | 31 µM (active) and 31.3 µM (active)
23 | O=C(C(=O)c1ccccc1)c1ccccc1 | inactive | –
24 | COC(=O)/C=C\C(=O)OC | inactive | –
25 | CC(C)CC(=O)CC(C)CC(C)C (stereo not drawn) | inactive | –
26 | Sc1nc2ccccc2s1 | inactive | –
27 | COc1cc(CNC(=O)CCCC/C=C/C(C)C)ccc1O | inactive | –
